Source: PubChem (Broad Institute)
aSyn UTR act = Activators working through SNCA 5'UTR binding (MLPCN). alpha-synuclein 5'UTR reporter, activators screen. activity score, % (tested at 7.5 µM), hits read low. hit rate 7.1% among 300,000. AID 1814; in the data active = activity score below about -60%
* = called active by the depositor. These entries were drawn from the full list.

SMILES	aSyn UTR act
O=C(Nc1cccc(O)c1)c1cccc(S(=O)(=O)N2CCCCCC2)c1	-85*
O=C(CN1C(=O)c2ccccc2S1(=O)=O)c1ccc2c(c1)OCCO2	111
Cc1cc(-c2ccccc2)nc(N/N=C/c2ccccc2)n1	-110*
C[C@]12CCC(=O)C=C1CC[C@@H]1[C@@H]2[C@@H](O)C[C@]2(C=O)[C@@H](C(=O)CO)CC[C@@H]12	-78*
O=C(NC1CCCCCCC1)c1cccc(Cl)c1	-166*
CCCc1c(C(=O)N/N=C/c2ccc(OCc3ccccc3)c(OC)c2)nnn1-c1nonc1N	-148*
CCSc1ncnc2c1oc1ccccc12	-64*
Oc1c(C=Nc2ccccc2)sc2ccccc12	-65*
O=C(Nc1nnc(-c2ccccc2F)s1)Nc1ccccc1F	-155*
CCCCC(=O)Nc1ccc(NC(=S)NC(=O)c2cccs2)cc1OC	-107*
O=C(Cc1ccc(Br)cc1)N1CCc2ccccc2C1	-145*
CC(/C=C1\NC(=S)NC1=O)=C\c1ccccc1	-62*
Cc1ccc2nc(NC(=O)CSc3nncc(=O)n3N)sc2c1	-98*
Cc1ccc(Oc2ncc(CN3CCOCC3)s2)cc1	-78*
COc1ccc(OCCOc2ccccc2[N+](=O)[O-])cc1	-153*
COc1cc(/C=C2\OC(=O)c3c(OC)cccc32)ccc1O	-172*
c1cncc(-c2noc(-c3ccco3)n2)c1	-91*
CC(O)CNCCCCOc1ccc(OCc2ccccc2)cc1 (stereo unspecified)	-93*
CC(C)CNC(=O)c1cc(-c2ccc3c(c2)OCO3)on1	-100*
Brc1ccc(Nc2nc(-c3cccnc3)cs2)cc1	-161*
COc1ccc2cc(C(=O)/C=C/c3cc(OC)c(OC)c(OC)c3)ccc2c1	-62*
N#Cc1nc(-c2ccc(F)cc2)oc1NCCCn1ccnc1	-90*
O=C(CCc1nnc(-c2ccsc2)o1)N1CCc2c(Cl)cccc2C1	-65*
CCCCC(=O)N/C(N)=N/c1nc2ccccc2o1	-206*
O=C(NNC1=C(C(=O)C(F)(F)F)CCC1)c1cccc(O)c1	-153*
SMILES	aSyn UTR act
COc1ccc2ccccc2c1/C=N/Nc1cccc(C(=O)O)c1	-108*
c1cc2c(cc1Nc1nc(-c3ccc4c(c3)OCO4)cs1)OCCO2	-89*
CCC(=O)Oc1ccc(C(=O)Nc2ccc3c(c2)OCO3)cc1	-72*
Cc1ccc(O)c(Nc2ncnc3ccccc23)c1	-96*
O=C(Nc1ccc(NC(=O)c2ccco2)cc1)c1ccco1	-109*
O=C(Nc1ccc2c(c1)nc1n2CCOC1)c1ccco1	-66*
Cn1cccc1-c1nc2ccccc2[nH]1	-114*
COC(=O)N/N=C/c1ccc(Oc2ccccc2)cc1	-69*
CCOC(=O)c1ccc(Nc2ncnc3nc[nH]c23)cc1	-73*
O=C(OCc1nnc(-c2ccccc2)o1)C12CC3CC(CC(Br)(C3)C1)C2	-105*
CCOc1ccc(Nc2ccc([N+](=O)[O-])c3nonc23)cc1	-123*
O=c1c2ccccc2ncn1CCOc1ccccc1[N+](=O)[O-]	-63*
CCc1ccc2[nH]c(=O)c(CN(CCN(CC)CC)C(=O)Nc3ccccc3OC)cc2c1	-62*
COc1cccc(NC(=O)c2ccc3nc(C)sc3c2)c1	-239*
CC(C)CC(=O)NC(=S)NNC(=O)c1ccc(NC(=O)C2CCCCC2)cc1	75
CC(=O)Nc1cccc(C(=O)/C=C/c2ccc(Br)cc2)c1	-76*
O=C(Nc1ccc(CN2CCOCC2)cc1)c1ccccc1F	-76*
CCCCCCC#Cc1ccc2c(c1)COc1c3ccccc3nn1-2	-141*
Cc1ccc(/C=N\NC(=O)c2ccc3c(c2)OCO3)o1	-81*
O=[N+]([O-])c1nn(-c2ccc3c(c2)OCCO3)n(O)c1=NC1CCCCCC1	-91*
Cc1cc(N(C)/N=C/c2ccccc2)nc(-c2ccccc2O)n1	-119*
CCc1nnc(NC(=O)C23CC4CC(CC(C4)C2)C3)s1	-253*
Cc1c(-c2ccccc2)[nH]n2c(=O)c3c(nc12)CCCC3	-166*
COc1ccc(C)cc1N(C(=O)COc1cccc(F)c1)c1nc2ccccc2s1	-110*
CCOc1cc(/C=C\c2[nH]c(=O)[nH]c(=O)c2[N+](=O)[O-])ccc1OC(C)CC (stereo unspecified)	-67*
SMILES	aSyn UTR act
N#Cc1c(/N=C/c2cc(Br)cs2)sc2c1CCC2	-190*
CN(C)CCn1c(NC(=O)c2ccc(Cl)cc2)nc2ccccc21	-239*
COc1ccc(NC(=O)/C=C/c2ccc(F)cc2)cn1	-114*
CCCNC(=O)C(=O)Nc1ccc(N(C)C)cc1	-126*
CSc1cccc(NC(=O)/C=C/c2ccccc2)c1	-226*
CSC1=NC(C(Cl)(Cl)Cl)N=C(c2ccc(C)cc2)N1 (stereo unspecified)	118
CC(C)C(=O)NNc1nc2ccccc2s1	-73*
Cc1ccc2nc(-c3ccc(SCC(=O)Nc4ccc5c(c4)OCCO5)nc3)[nH]c2c1	-327*
Oc1ccc(Cl)cc1C1=NNC(c2ccc(Cl)cc2)C1 (stereo unspecified)	-90*
COC(=O)c1ccc(/C=N\N2CCN(c3ccccc3)CC2)cc1	-127*
CCN(CC)c1ccc(/C=N/NC(=O)c2ccc3nc[nH]c3c2)c(O)c1	93
Cc1ccn2cc(-c3cnoc3C)nc2c1	-97*
O=C(Nc1ccc(Br)c(C(F)(F)F)c1)c1ccccc1	-90*
COc1ccc(NC(=O)c2cnc(SC)nc2)cc1	-124*
CC(=O)c1sc(NC(=O)c2ccccc2)nc1-c1ccccc1	-139*
COc1ccccc1N1CCN(/N=C/c2ccc(C(=O)O)cc2)CC1	-128*
CCOC(=O)c1cccc(N/C=C/C(=O)c2ccc(OC)c(OC)c2)c1	-130*
CC(=O)Oc1c(-c2ccc(Br)o2)oc2ccccc2c1=O	-66*
O=C(Nc1nccs1)c1ccc2ccccc2c1	-114*
Nc1nc2ccc(NC(=O)c3ccco3)cc2s1	-116*
CCCC1(C)Nc2ccccc2-c2nc3ccccc3n21 (stereo unspecified)	-96*
CCCc1nnc(NC(=O)C23CC4CC(CC(C4)C2)C3)s1	-118*
Nn1c(-c2ccccn2)nnc1-c1ccccn1	-96*
CC(/C=N/NC(=O)Cc1cccn1C)=C\c1ccccc1	-118*
O=C(/C=C/Nc1ccccc1C(=O)O)c1cccs1	-72*
SMILES	aSyn UTR act
C#Cc1ccc2c(c1)COc1c3ccccc3nn1-2	-89*
CCOC(=O)c1ccc(N2Cc3ccccc3C2=N)cc1	-78*
CCc1ccc(NC(=O)c2[nH]c(C)c(C(C)=O)c2C)cc1	-223*
Cc1ccc(NC(=S)NC(=O)C2CC2)c(C)c1	-119*
CCOc1cc(/C=C2\CCC/C(=C\c3cc(Cl)c(O)c(OCC)c3)C2=O)cc(Cl)c1O	-329*
O=C(NCc1ccco1)c1ccc(Cn2c(=O)c3ccccc3n(Cc3cccc(Cl)c3)c2=O)cc1	64
Cc1ccsc1C(=O)OCC(=O)Nc1sccc1C(N)=O	-130*
COc1ccc(-c2nc3c4ccccc4ccn3c2CN2CCOCC2)cc1OC	-95*
Cc1c(NC(=O)c2ccc3nsnc3c2)cccc1[N+](=O)[O-]	-68*
COCC(=O)Nc1nc(-c2ccc(-c3ccccc3)cc2)cs1	-220*
CCN(CC)CCCN(C(=O)c1cccs1)c1nc(-c2ccc(OC)cc2)cs1	-101*
CC1(C)C(=O)Nc2ccccc2N1C(=O)Cn1ncc(Cl)c(Cl)c1=O	-167*
